Hits are enriched below; roughly 1.8% of the tested compounds scored in any of these assays.
Mito fusion act: inhibitors of mitochondrial division or activators of mitochondrial fusion | S. cerevisiae fusion-defective mutant growth rescue, CellTiterGlo 48 h | Potency, µM (highest dose often 46.1 µM), inactives show top-dose growth rescue (activation), usual class: activators | 320,000 compounds, 0.23% hits | AID 485298; also: potency is read from the fitted curve at half-maximal effect; % of control where 0% means no effect; nearly all actives have a fitted effect of over 45% in size
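Temperature-sensitive fusion-defective S. cerevisiae (e.g. fzo1-1, mgm1-5) were grown with compound in YPEG medium (3% ethanol, 3% glycerol) for 48 hours at 37C. Growth rescue was measured as viability by CellTiterGlo luminescence after 10 minutes at ambient.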
MBNL1-CUG inh: MBNL1-poly(CUG) RNA binding inhibition; AID 2675; Potency, µM (series often up to 57.5 µM), for inactives: top-dose activity change, negative = inhibition, most hits filed as inhibitors; Q9NR56; TR-FRET MBNL1-His/biotin-(CUG)12 binding, 665/545 ratio; 280,000 compounds, 0.036% hits; active = well fitted inhibition curve with a large enough effect in the signal ratio, with a control signal flat, not every such curve was filed as active; inconclusive = small, poorly fitted or top-dose-only effect, or effect the other way, or a change in a side signal; inactive = no such curve, though single readings can be large or run the other way; the % refers to the signal ratio; also: potency is read from the fitted curve at half-maximal effect; % is scaled to controls: 0 for no effect and ±100 for the full control effect
Target sequence (Q9NR56 whole entry, looked up): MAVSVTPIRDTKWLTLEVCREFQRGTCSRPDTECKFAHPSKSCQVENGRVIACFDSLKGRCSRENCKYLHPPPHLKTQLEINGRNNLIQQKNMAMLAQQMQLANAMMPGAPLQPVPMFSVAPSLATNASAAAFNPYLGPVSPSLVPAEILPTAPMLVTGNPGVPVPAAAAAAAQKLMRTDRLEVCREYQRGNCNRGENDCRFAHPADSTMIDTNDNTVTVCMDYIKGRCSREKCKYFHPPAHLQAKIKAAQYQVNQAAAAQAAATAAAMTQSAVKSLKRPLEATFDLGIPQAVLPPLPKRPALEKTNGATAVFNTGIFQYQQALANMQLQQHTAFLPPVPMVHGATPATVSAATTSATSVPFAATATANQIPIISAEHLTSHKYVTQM
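Compounds (final 92 nM to 58 uM) are added to His-tagged MBNL1 and biotin-(CUG)12, then terbium anti-His antibody and streptavidin-XL665 (5 nM final). After 60 min at room temperature, the 665/545 nm ratio is read.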
A-T KAP1 phos: candidate therapy for ataxia-telangiectasia | F2112 A-T fibroblasts, KAP-1 phosphorylation AlphaLISA; neocarzinostatin DNA damage 30 min before lysis | Potency, µM (top dose mostly 57.5 µM), without a hit: at the top dose activation, actives largely listed as activators | 320,000 compounds, 0.19% hits; also: potency is read from the fitted curve at half-maximal effect; % of control where 0% means no effect; nearly all actives have a fitted effect of over 45% in size
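hTERT-immortalized A-T patient fibroblasts (F2112), 500 cells/well in OPTI-MEM, 1% FBS, got compounds for 60 min, then NCS for 30 min at 37C. Lysates were then assayed for phospho-KAP-1 by AlphaLISA (anti-pKAP1 donor, anti-KAP1 acceptor beads), 6 hr at 25C.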
ClpP mod: qHTS Assay for Activators of ClpP | Potency, µM (series often up to 57.5 µM), for inactives: at the top dose activity change, negative = active | 340,000 compounds, 1.9% hits | AID 651965, 2013 | ATP-dependent Clp protease proteolytic subunit (Bacillus subtilis (strain 168)), P80244 | purified B. subtilis ClpP, FRET peptide cleavage, 20 min; active = well fitted falling curve with a large enough effect; inconclusive = small, poorly fitted or top-dose-only effect; inactive = no such curve, though single readings can be large or run the other way; also: potency is read from the fitted curve at half-maximal effect; the source files actives as falling curves though it sought activators and does not explain the sign; nearly all actives have a fitted effect of over 65% in size
Target sequence (P80244 whole entry, looked up): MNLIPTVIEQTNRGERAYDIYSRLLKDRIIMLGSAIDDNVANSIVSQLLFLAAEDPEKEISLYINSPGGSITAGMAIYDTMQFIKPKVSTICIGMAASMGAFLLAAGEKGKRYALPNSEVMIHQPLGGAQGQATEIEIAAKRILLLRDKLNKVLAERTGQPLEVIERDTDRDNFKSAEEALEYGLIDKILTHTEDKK
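FRET quenching reversal measured ClpP activation: 10 microg/mL B. subtilis ClpP at pH 8 with the FRET-FV decapeptide, read at 430 nm after 320 nm excitation. The 20-min minus 0-min signal was scaled between DMSO/no-enzyme wells and ADEP (5.8 microM final).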
TCR activator: activates T cell receptor signaling | primary human leukocytes, anti-CD3, IL-2 HTRF, 48 h | Potency, µM (series often up to 9.22 µM), for inactives: at the top dose activation of IL-2 secretion, actives largely listed as activators | 330,000 tested, under 10 active | AID 504894; also: % of control where 0% means no effect
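Readout: HTRF IL-2, Eu-cryptate/d2 antibody pair, 320nm excitation, 665nm emission. Stimulus: a-CD3 beads, no co-stimulation. Cells: primary human leukocytes. Exposure: 48 hr with compound.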
Glioma ERSR ind: induces the endoplasmic reticulum stress response in human glioma cells. Potency, µM, for the others: at the top dose activation, most hits filed as activators. AID 602332. U87-MG GRP78 promoter luciferase reporter, 16 h. 420,000 compounds, 0.02% hits; also: potency is read from the fitted curve at half-maximal effect; series mostly up to about 76 µM; % of control where 0% means no effect; nearly all actives have a fitted effect of over 35% in size
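ERSR induction read as luciferase luminescence (Bright-Glo, 10 min at room temperature) in stably transfected human U87-MG glioma cells exposed to compounds for 16 h, using GRP78 as sensor.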
Numbers without * were called inactive; ? = inconclusive; . = no result shown; ! = not active in a repeat; [ ] = another dose, or the depositor's remark. Unless noted, calls follow the shape of the dose curve; as a rule, active = well fitted curve in the direction sought with a large enough effect; inconclusive = small, poorly fitted or top-dose-only effect, or another doubt; inactive = no such curve, though single readings can be large; an effect the other way counts as inactive or inconclusive.

SMILES	Mito fusion act	MBNL1-CUG inh	A-T KAP1 phos	ClpP mod	TCR activator	Glioma ERSR ind
CCCCc1nc(Cl)c(C#N)c2c1CCCC2	7%	2%	10%	1%	-3%[46.1 µM]	-1%
Cc1cccc(Oc2nc3ccccn3c(=O)c2/C=C(\C#N)C(=O)NC2CCS(=O)(=O)C2)c1 (stereo unspecified)	-4%	.	4%	25µM*	2%[46.1 µM]	-2%
Cc1c(Br)cccc1NC(=O)c1sccc1-n1cccc1	6%	8%	.	8.9µM*	1%	-3%
CCCN(CCC)c1ccc(/C=C/c2sc3ccccc3[n+]2CCCCI)cc1	.	.	.	2%	.	-6%
O=C(CN(c1ccc(Cl)c(C(F)(F)F)c1)S(=O)(=O)c1ccccc1)N/N=C/c1cccc2c1OCCO2	2%	10%	-4%	22µM*	-3%	6%
CCOc1ccc(/C=C/C(=O)Nc2ccc(OC)cc2[N+](=O)[O-])cc1	-5%	8%	5%	10µM*	2%	-1%
COCCN(C(=S)Nc1c(C)cccc1C)C(C)c1ccco1 (stereo unspecified)	2%	-12%	20µM*	2%	-1%	-7%
OC(CNCc1ccco1)COc1ccccc1 (stereo unspecified)	-2%	5%	9%	14µM*	-1%	-3%
O=C(Nc1ccccc1)Nn1cnnc1	14%	?	-1%	.	-2%	-6%
COc1ccc(-c2nc3c(c(=O)[nH]c(=O)n3Cc3ccccc3)n2Cc2ccccc2)cc1	1%	5%	1%	28µM*	2%	-4%
CC(=O)N1CCc2cc(Br)cc(S(=O)(=O)CCC(=O)N3CCN(c4ccc(F)cc4)CC3)c21	.	.	.	-2%	.	-1%
COC(=O)c1ccccc1NC1OC(=O)c2ccccc21 (stereo unspecified)	-4%	6%	9%	32µM*	0%	-1%
COc1ccc(-c2cc(C(=O)N3CCc4ccccc4C3)no2)cc1	-8%	-2%	5%	-3%	3%	2%
c1ccc2c(c1)OCC(c1nnc3sc(-c4ccc5c(c4)OCO5)nn13)O2 (stereo unspecified)	30%	-10%	-5%	28µM*	7%	9%
CCN(C(=O)CSc1nnc(-c2cccs2)n1N)c1c(N)n(Cc2ccccc2)c(=O)[nH]c1=O	-4%	.	-4%	35µM*	-1%	-4%
COC(=O)[C@@H]1C[C@@H](NC(=O)c2cccc3c(C)c(C)[nH]c23)CN1Cc1cccc2ccccc12	.	.	.	.	.	-3%
O=C(c1cccnc1)C1CCCN(Cc2ccc3c(c2)CN(C(=O)c2cn4ccccc4n2)CCO3)C1 (stereo unspecified)	.	.	.	.	.	-6%
CC1CCCN(c2oc(-c3cccc4ccccc34)nc2C#N)C1 (stereo unspecified)	4%	0%	4%	3.2µM*	.	-2%
COC(=O)c1cccc(C(=O)N2CCc3c(cnc(C)c3CNC(=O)/C=C/c3cccs3)C2)c1	.	.	.	.	.	-2%
O=C(NCCN1Cc2ccccc2OC(c2ccsc2)C1)c1cncs1 (stereo unspecified)	.	.	.	.	.	-2%
O=C(Cc1ccccc1[N+](=O)[O-])NCc1ccc2c(c1)OCO2	-8%	.	1%	32µM*	6%[46.1 µM]	-2%
CCOC(=O)c1ccc(-n2c(N)c(C(=O)OC)c3nc4ccccc4nc32)cc1	-9%	.	.	2.8µM*	.	-3%
O=S(=O)(c1ccc(Cl)cc1)N1CCN(c2nc(-c3cccs3)nc3ccccc23)CC1	?	7%	4%	20µM*!	-1%	0%
CCNC(=S)N(CCc1cccc(C)c1)Cc1cc2cc(OC)c(OC)cc2[nH]c1=O	0%	-3%	2%	18µM*	0%[46.1 µM]	-3%
Cc1c(C#N)c2ncn(Cc3ccccn3)c(=O)c2n1-c1ccccc1	-1%	6%	-8%	28µM*	5%	-2%
SMILES	Mito fusion act	MBNL1-CUG inh	A-T KAP1 phos	ClpP mod	TCR activator	Glioma ERSR ind
COc1ccc(N2C(=O)c3ccccc3NC2c2ccc(OC)c(Cn3nnc4ccccc43)c2)cc1 (stereo unspecified)	-2%	-3%	3%	32µM*	7%[46.1 µM]	-1%
CCCCCCCC(=O)NNC(=O)c1ccc(F)cc1	-2%	5%	14%	-3%	7%	-4%
CC(=O)OC[C@]12CC[C@H]3[C@@](C)(CC[C@H]4C(C)(C)CCC[C@]34C)[C@@H]1C[C@H](C1=CC(=O)O[C@@H]1OC(C)=O)O2	.	.	40µM*	.	.	.
COc1ccc(CCNC(=O)NC(C(F)(F)F)C(F)(F)F)cc1OC	-6%	-4%	-1%	0%	-3%	1%
Cc1cccc(Nc2nnc(SCC(=O)Nc3ccccc3[N+](=O)[O-])s2)c1	9%	35%	-3%	-25%	-3%[46.1 µM]	0%
Cc1cc(-c2ccnc(-n3ncc(C(=O)NCC4COCCO4)c3C)n2)c(C)s1 (stereo unspecified)	.	.	.	.	.	12%
COc1cc(OC)c(OC)cc1/C=N/NC(=S)NCCN1CCOCC1	-5%	5%	-1%	.	6%	0%
CCCOc1ccc(-c2nc3ccccc3c(=O)o2)cc1	.	.	.	-26%	.	9%
Cc1ccc(C(=O)C[n+]2ccc(-c3nnc4n3CCC4)cc2)cc1	-5%	?	-4%	11µM*	0%[46.1 µM]	-3%
COc1cc(-c2nc(Cn3nnc(C(=O)Nc4ccccc4)c3C)c(C)o2)cc(OC)c1OC	.	.	.	28µM*	.	-3%
COc1ccc(NC(=O)C2CCCN(c3cnccn3)C2)cc1 (stereo unspecified)	10%	-7%	3%	-17%	-2%	-3%
CC(=O)Nn1c(-c2ccccc2)cc2ccccc21	13%	10%	-2%	14µM*	-4%	-7%
CCOc1ccc(CCNC(=O)c2cc3cccc4c3n2CCS4)cc1	.	.	.	22µM*	.	-3%
CCOC(=O)c1nc(N)c(C(=O)OCC)[nH]1	4%	0%	-4%	14µM*	-5%	-6%
COc1ccc(-c2nc3cnc(N4CCN(C)CC4)nc3n(Cc3ccc(F)cc3)c2=O)cc1	.	.	.	.	.	0%
Cc1ccc(C2NC(=O)c3c(sc4c3CCN(C)C4)N2)o1 (stereo unspecified)	1%	?	-2%	28µM*	6%	-5%
Cc1ccccc1C1(CC(=O)N2CC3CC4CC(C3)CC2C4)CC(=O)N(Cc2cccnc2)C1=O (stereo unspecified)	.	.	.	.	.	-3%
Cc1ccc(OC(F)F)c(NC(=O)Nc2cccc(C(F)(F)F)c2)c1	0%	-4%	28µM*	-2%	3%	4%
COc1cccc(-c2cc3nc(-c4ccccc4)cc(N4CCC5(CC4)OCCO5)n3n2)c1	6%	13%	33%	16µM*	-4%	1%
Cc1ccccc1Cn1ccc(NC(=O)c2nn(C)cc2[N+](=O)[O-])n1	-3%	?	13%	28µM*	-3%[46.1 µM]	-11%

Screens from PubChem BioAssay.
